Of roughly 8,800 targets only a part is listed; those with a hit were picked by preference. About 0.5% of all pairs of compound and target were hits. A number with no mark means an inactive call.
Columns and labels:
Test in all cases: log2 fold change, soluble protein after heating vs DMSO (PISA); higher = thermal stabilisation; K562 lysate, 10 uM; active = over 0.2 and 3.5 SD of the protein, either way, in both replicates (recomputed)
ibrutinib = compound: C=CC(=O)N1CCC[C@@H](n2nc(-c3ccc(Oc4ccccc4)cc3)c3c(N)ncnc32)C1 [ibrutinib]
Outline: (§1)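 Values give the log-two fold change in thermal stability against solvent controls, from duplicates. Crude K562 extract at 1 mg/mL protein, made by dounce homogenisation in PBS pH 7.4 with 1 mM MgCl2, was treated with 10 μM compound for 30 min. After 3 min heating across 48°C-58°C, aliquots were pooled, adjusted to 0.5% NP-40 at 4°C and centrifuged at 21,000xg for 90 min. The supernatant was measured by TMTpro 16plex LC-MS/MS with channel sums equalised.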

[1] = compound: CC(=O)c1cnc2ccc(-c3cc(Cl)c(O)c(Cl)c3)nc2c1N[C@H]1CC[C@H](CN(C)C)CC1
Outline: as §1

ralimetinib = compound: CC(C)(C)Cn1c(N)nc2ccc(-c3[nH]c(C(C)(C)C)nc3-c3ccc(F)cc3)nc21 [ralimetinib]
Outline: as §1

[2] = compound: CC(C)(O)CC(=O)NCCn1ccc2ncnc(Nc3ccc(Oc4cccc(C(F)(F)F)c4)c(Cl)c3)c21
Outline: as §1

[3] = compound: CC(C)C1=C2N=C(C=C(N2N=C1)NCC3=CC=CC=C3)NCCCCCCN
Outline: as §1

[4] = compound: CC1=C(C(CC(=O)N1)C2=CC=C(C=C2)C(F)(F)F)C(=O)NC3=C(C=C4C(=C3)C=NN4)F
Outline: as §1

[5] = compound: CC1=C(C2=C(C=C1)C(=O)C3=CC=CC=C3N2CCCN)C
Outline: as §1

[6] = compound: CC1=C(C=C(C=C1)NC(=O)C2=CC(=CC=C2)C(C)(C)C#N)NC3=CC4=C(C=C3)N=CN(C4=O)C
Outline: as §1

[7] = compound: CC1=C(C=C(C=C1)NC(=O)C2=CC(=CC=C2)N(C)C)NC(=O)C3=CC=C(C=C3)O
Outline: as §1

[8] = compound: CC1=CC=C(C=C1)SC2=C3C=C(SC3=CN=C2)C(=O)N
Outline: as §1

vemurafenib = compound: CCCS(=O)(=O)Nc1ccc(F)c(C(=O)c2c[nH]c3ncc(-c4ccc(Cl)cc4)cc23)c1F [vemurafenib]
Outline: as §1

[9] = compound: CCCS(=O)(=O)Nc1ccc(F)c(C(=O)c2c[nH]c3ncc(Cl)cc23)c1F
Outline: as §1

barasertib = compound: CCN(CCCOc1ccc2c(Nc3cc(CC(=O)Nc4cccc(F)c4)[nH]n3)ncnc2c1)CCOP(=O)(O)O [barasertib]
Outline: as §1

[10] = compound: CC[C@@H]1C(=O)N(C)c2cnc(Nc3ccc(C(=O)NC4CCN(C)CC4)cc3OC)nc2N1C1CCCC1
Outline: as §1

volasertib = compound: CC[C@@H]1C(=O)N(C)c2cnc(Nc3ccc(C(=O)N[C@H]4CC[C@H](N5CCN(CC6CC6)CC5)CC4)cc3OC)nc2N1C(C)C [volasertib]
Outline: as §1

[11] = compound: CCn1c(C(=O)N(C2CC2)C2CC2)cc2c3c(ncn3C)c(Nc3cc(C)n(C)n3)nc21
Outline: as §1

[12] = compound: CCn1cc(-c2ccnc3[nH]c(-c4cccc(CN(C)C)c4)cc23)c(-c2ccc(NC(=O)N(C)C)cc2)n1
Outline: as §1

[13] = compound: CN1CCC(CNc2ccc3ncc(-c4cccc(OC(F)(F)F)c4)n3n2)CC1
Outline: as §1

saracatinib = compound: CN1CCN(CCOc2cc(OC3CCOCC3)c3c(Nc4c(Cl)ccc5c4OCO5)ncnc3c2)CC1 [saracatinib]
Outline: as §1

sotrastaurin = compound: CN1CCN(c2nc(C3=C(c4c[nH]c5ccccc45)C(=O)NC3=O)c3ccccc3n2)CC1 [sotrastaurin]
Outline: as §1

Sequence of UniProt Q8N511 (Q8N511 whole entry, looked up): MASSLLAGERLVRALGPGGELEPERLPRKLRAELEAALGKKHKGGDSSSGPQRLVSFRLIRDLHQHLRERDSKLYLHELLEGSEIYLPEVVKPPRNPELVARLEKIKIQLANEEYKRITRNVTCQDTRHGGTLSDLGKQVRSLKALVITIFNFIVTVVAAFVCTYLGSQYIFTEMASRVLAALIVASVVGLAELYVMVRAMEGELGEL
Sequence of UniProt Q8IWV7 (Q8IWV7 whole entry, looked up): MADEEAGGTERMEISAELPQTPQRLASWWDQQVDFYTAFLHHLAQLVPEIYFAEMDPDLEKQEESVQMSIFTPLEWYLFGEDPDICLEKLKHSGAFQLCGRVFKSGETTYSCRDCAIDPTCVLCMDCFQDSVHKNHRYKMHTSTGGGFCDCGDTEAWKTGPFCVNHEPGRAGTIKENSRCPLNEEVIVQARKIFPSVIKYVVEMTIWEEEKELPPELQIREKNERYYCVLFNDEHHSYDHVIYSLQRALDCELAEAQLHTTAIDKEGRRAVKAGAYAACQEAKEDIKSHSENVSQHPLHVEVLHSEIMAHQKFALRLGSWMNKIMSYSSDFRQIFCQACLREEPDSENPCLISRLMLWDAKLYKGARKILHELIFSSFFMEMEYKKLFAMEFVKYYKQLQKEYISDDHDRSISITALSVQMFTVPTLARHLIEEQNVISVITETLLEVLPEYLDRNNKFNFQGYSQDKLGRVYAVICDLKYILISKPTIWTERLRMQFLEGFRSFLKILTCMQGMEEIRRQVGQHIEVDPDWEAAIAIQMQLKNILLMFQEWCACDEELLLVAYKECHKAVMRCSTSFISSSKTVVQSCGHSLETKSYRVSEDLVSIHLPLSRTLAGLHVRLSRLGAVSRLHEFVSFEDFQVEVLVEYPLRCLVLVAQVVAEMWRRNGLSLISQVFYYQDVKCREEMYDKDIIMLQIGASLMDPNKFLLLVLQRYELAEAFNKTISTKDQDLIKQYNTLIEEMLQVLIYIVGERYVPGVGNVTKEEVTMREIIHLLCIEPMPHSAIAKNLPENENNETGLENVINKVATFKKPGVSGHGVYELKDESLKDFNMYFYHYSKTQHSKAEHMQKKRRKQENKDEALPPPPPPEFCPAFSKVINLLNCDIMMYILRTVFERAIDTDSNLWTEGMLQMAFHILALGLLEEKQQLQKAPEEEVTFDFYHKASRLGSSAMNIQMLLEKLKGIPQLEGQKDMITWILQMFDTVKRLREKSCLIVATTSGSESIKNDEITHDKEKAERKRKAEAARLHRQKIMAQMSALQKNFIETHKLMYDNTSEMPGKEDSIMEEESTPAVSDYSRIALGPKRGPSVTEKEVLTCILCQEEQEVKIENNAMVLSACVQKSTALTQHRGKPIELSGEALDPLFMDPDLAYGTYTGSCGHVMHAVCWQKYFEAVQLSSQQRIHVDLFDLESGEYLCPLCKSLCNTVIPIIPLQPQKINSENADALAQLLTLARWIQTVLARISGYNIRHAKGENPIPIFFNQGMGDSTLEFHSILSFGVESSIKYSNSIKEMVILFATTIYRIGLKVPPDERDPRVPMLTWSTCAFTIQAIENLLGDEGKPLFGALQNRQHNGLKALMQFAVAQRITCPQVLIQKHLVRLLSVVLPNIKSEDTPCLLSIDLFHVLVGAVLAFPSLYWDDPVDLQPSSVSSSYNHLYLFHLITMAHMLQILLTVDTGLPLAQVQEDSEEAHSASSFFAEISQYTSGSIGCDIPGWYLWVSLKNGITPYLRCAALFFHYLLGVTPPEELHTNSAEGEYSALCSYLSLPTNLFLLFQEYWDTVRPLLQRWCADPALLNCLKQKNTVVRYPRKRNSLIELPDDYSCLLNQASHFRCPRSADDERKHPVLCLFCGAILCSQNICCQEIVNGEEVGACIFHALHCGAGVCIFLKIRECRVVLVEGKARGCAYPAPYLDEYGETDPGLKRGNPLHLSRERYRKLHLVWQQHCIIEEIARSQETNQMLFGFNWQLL
Sequence of UniProt Q9BQE3 (Q9BQE3 whole entry, looked up): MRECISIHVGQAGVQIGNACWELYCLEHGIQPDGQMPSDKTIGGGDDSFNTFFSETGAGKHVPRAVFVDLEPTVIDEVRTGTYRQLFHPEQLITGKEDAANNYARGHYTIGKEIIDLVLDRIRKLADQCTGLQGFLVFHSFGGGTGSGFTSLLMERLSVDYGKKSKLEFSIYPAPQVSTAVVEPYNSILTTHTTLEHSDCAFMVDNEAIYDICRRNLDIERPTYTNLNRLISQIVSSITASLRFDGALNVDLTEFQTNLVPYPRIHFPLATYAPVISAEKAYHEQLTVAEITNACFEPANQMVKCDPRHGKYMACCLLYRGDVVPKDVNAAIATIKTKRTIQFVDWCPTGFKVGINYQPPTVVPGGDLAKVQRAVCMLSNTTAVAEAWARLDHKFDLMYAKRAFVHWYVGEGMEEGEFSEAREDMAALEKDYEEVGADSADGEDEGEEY
Sequence of UniProt Q96DX7 (Q96DX7 whole entry, looked up): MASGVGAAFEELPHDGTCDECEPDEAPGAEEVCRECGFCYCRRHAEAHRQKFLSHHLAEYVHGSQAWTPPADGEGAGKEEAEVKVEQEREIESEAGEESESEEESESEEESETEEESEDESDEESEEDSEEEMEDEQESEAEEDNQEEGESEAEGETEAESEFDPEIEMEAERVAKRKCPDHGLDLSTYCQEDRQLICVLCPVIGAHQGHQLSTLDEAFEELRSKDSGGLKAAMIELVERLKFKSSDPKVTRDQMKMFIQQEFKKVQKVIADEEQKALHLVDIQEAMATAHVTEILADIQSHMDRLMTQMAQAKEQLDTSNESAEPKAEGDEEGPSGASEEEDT
Sequence of UniProt Q12815 (Q12815 whole entry, looked up): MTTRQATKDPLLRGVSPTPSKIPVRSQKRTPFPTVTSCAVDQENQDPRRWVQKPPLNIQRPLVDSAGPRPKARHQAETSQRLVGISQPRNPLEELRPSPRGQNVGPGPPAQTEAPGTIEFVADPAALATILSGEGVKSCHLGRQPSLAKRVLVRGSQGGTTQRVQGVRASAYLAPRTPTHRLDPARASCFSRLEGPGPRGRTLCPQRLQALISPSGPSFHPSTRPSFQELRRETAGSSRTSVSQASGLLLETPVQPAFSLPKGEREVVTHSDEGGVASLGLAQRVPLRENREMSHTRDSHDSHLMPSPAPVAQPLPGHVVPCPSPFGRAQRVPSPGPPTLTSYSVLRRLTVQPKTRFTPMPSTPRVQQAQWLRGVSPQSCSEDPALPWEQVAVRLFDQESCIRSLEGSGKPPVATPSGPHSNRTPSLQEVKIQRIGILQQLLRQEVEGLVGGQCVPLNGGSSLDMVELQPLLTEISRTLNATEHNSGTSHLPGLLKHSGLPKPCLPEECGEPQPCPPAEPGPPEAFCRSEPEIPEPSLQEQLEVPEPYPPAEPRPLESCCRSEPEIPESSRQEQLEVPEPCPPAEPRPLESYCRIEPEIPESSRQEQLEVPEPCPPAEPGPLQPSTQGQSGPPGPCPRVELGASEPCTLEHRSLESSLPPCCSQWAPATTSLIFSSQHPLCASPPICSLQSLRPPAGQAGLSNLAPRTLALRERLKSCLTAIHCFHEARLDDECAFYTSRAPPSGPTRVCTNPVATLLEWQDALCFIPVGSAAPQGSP
Sequence of UniProt O43156 (O43156 whole entry, looked up): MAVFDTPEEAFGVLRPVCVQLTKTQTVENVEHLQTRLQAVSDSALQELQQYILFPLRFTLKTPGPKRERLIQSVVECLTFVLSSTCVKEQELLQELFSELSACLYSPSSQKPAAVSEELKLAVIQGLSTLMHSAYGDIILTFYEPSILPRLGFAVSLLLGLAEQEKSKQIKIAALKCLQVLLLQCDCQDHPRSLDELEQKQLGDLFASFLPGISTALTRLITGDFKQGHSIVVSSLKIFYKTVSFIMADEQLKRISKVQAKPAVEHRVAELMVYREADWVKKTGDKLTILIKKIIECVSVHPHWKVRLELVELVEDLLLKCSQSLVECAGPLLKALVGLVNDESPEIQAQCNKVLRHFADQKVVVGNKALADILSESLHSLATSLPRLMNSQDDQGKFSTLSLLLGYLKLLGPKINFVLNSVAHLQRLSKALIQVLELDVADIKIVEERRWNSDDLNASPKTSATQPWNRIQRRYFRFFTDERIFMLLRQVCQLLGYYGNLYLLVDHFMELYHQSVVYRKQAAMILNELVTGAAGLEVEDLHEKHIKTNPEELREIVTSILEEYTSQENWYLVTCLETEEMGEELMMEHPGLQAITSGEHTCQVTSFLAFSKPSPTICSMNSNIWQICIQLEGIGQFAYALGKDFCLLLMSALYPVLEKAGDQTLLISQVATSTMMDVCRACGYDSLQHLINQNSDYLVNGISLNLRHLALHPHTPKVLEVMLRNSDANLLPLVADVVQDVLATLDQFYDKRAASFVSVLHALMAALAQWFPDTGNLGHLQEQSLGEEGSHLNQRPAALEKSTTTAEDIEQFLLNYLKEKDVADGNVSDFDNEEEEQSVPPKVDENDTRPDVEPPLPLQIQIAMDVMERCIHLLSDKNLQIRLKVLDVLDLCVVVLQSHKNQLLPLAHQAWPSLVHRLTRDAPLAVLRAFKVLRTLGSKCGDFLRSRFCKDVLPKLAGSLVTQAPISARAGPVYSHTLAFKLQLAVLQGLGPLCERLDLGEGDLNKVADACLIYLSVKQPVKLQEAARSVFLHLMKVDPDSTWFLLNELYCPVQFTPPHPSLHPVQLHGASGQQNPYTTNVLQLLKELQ
Sequence of UniProt Q13885 (Q13885 whole entry, looked up): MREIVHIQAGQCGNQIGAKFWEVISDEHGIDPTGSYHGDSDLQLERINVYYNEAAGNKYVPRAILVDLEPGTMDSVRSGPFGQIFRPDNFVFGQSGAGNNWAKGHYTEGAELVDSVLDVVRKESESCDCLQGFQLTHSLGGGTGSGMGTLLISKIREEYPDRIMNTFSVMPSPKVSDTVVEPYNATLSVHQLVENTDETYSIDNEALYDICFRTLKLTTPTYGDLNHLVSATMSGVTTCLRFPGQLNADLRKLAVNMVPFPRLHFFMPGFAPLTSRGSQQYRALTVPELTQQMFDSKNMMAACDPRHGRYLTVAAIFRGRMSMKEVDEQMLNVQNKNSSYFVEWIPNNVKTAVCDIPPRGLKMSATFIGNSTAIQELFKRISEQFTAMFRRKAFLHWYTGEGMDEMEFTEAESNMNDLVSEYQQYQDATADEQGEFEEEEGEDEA

Target	log2 fold change (ibrutinib)	log2 fold change [1]	log2 fold change (ralimetinib)	log2 fold change [2]	log2 fold change [3]	log2 fold change [4]	log2 fold change [5]	log2 fold change [6]	log2 fold change [7]	log2 fold change [8]	log2 fold change (vemurafenib)	log2 fold change [9]	log2 fold change (barasertib)	log2 fold change [10]	log2 fold change (volasertib)	log2 fold change [11]	log2 fold change [12]	log2 fold change [13]	log2 fold change (saracatinib)	log2 fold change (sotrastaurin)
TPM4 (UniProt P67936)	-0.019	-0.021	0.003	-0.023	-0.023	-0.038	0.012	0.01	0.013	0.006	-0.025	0.009	0.047	0.125	0.055	0.018	0.037	-0.007	0.002	0.013
TROAP (UniProt Q12815)	0.191	-0.096	0.042	-0.02	0.037	0.011	0.02	-0.006	0.08	-0.25	0.113	0.146	0.053	0.063	0.31	0.043	-0.03	0.042	0.014	0.002
TUBB2A (UniProt Q13885)	0.005	0.014	0.032	-0.005	0.027	0.02	0.001	-0.011	0.032	0.001	-0.001	0.016	-0.013	-0.007	-0.049	0.003	-0.032	0.002	0.011	0.017
TMEM97 (UniProt Q5BJF2)	0.01	0.012	0.004	-0.056	-0.034	-0.025	-0.032	0.003	0.042	-0.017	0.076	-0.027	0.037	0.028	0.099	-0.048	-0.327 (active)	0.173	0.002	-0.08
TUBA1C (UniProt Q9BQE3)	-0.001	0.017	0.007	-0.043	0.032	0.015	-0.035	-0.012	0.043	0.009	0.036	0.026	0.013	0.009	-0.059	-0.029	-0.082	0.022	0.054	0.044
TOX4 (UniProt O94842)	-0.009	0.054	0.009	-0.034	-0.008	0.024	-0.002	0.033	0.023	0.006	-0.019	0.005	0.017	0.06	-0.027	-0.018	-0.235	0.147	0.041	0.005
TTI1 (UniProt O43156)	0	0.014	0.018	-0.049	-0.029	0.013	0.02	0.068	-0.009	0.026	0.006	-0.012	0.055	-0.093	-0.026	0.006	-0.074	0.019	-0.003	0.006
TRIM11 (UniProt Q96F44)	0.008	0.05	-0.009	-0.049	-0.011	-0.067	-0.04	0.005	-0.014	0.036	-0.049	-0.018	-0.034	-0.001	-0.043	0.022	0.024	0.009	0.024	-0.009
TSPAN13 (UniProt O95857)	0.018	-0.001	-0.048	-0.044	-0.083	0.102	0.036	0.088	0	-0.043	-0.032	-0.03	-0.033	0.177	0.032	0.046	0.114	0.059	0.134	-0.154
TOR3A (UniProt Q9H497)	0.008	0.023	0.002	-0.017	-0.001	0.018	-0.022	-0.036	0.018	0.365 (active)	-0.001	-0.11	-0.031	-0.013	-0.05	-0.006	-0.123	0.057	0.014	0.03
TUBA3C (UniProt P0DPH7)	-0.009	-0.007	0.041	-0.045	-0.047	0.002	0.029	-0.021	0.038	0.001	0.037	0.021	-0.011	-0.041	-0.026	0.012	-0.062	-0.013	0.013	0.048
UBR1 (UniProt Q8IWV7)	0.007	0.005	0.015	-0.044	-0.014	-0.011	0.004	-0.004	-0.03	-0.008	-0.018	0.025	0.054	-0.032	-0.07	0.03	-0.046	-0.038	0.019	0.004
TRIM44 (UniProt Q96DX7)	0.031	0.124	0.032	-0.013	-0.037	-0.021	-0.004	-0.044	0.022	0.086	-0.085	0.095	0.066	-0.075	-0.014	0.003	0.146	-0.031	0.023	0.044
TPM1 (UniProt H7BYY1)	-0.002	-0.018	-0.035	0.068	0.037	-0.027	0.023	-0.045	0.039	-0.034	-0.001	-0.024	-0.031	0.052	0.043	-0.003	0.092	-0.205 (active)	0.009	0.015
TCAF2 (UniProt A6NFQ2)	0.009	-0.009	0.078	-0.017	0.013	0.022	0.055	-0.005	-0.021	0.063	0.052	0.041	-0.048	-0.027	-0.049	0.045	0.003	-0.05	0.004	-0.017
TMEM199 (UniProt Q8N511)	0.067	0.001	-0.001	-0.078	-0.003	0.001	-0.275 (active)	-0.043	-0.016	0.009	0	0.026	0.009	0.023	0	-0.003	-0.06	0.054	0.048	0.035

— the supplement of paper PMC10849652
